Rows were chosen to be rich in hits. Some 1.2% of all compounds tested hit in one or more screens of this group.
IDH1 R132H inh = inhibitors of human mutant IDH1 R132H; O75874; IDH1-R132H enzyme, NADPH consumption, diaphorase/resazurin fluorescence; Potency, µM (doses to about 76.6 µM), for inactives: at the highest dose activity change, negative = inhibition, usual class: inhibitors; 390,000 compounds, 0.093% hits; AID 602179; also: potency is read from the fitted curve at half-maximal effect; % is scaled to controls: 0 for no effect and ±100 for the full control effect; nearly all actives have a fitted effect of over 65% in size
Target sequence (O75874 whole entry R132H, stated change not applied): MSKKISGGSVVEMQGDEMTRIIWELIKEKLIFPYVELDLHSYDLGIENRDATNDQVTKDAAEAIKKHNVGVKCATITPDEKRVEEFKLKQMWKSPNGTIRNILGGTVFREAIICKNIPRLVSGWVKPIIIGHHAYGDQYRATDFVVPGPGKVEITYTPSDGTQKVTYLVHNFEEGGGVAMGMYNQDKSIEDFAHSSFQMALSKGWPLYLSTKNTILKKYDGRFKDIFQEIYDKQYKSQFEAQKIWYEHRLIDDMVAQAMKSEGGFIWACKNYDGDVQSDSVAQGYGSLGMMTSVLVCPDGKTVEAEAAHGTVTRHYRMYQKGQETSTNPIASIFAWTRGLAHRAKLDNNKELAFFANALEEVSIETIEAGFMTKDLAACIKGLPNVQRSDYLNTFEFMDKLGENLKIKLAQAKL
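IDH1-R132H (0.5 ug/mL) preincubated 30 min with compound, then NADPH (0.016 mM) and alpha-KG (2 mM) added; 80 min at RT, pH 7.5. Remaining NADPH coupled via diaphorase/resazurin to fluorescence (540/590 nm); concentration-response curves normalized to no-enzyme control.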
ASM inhibitor = blocks human secretory acid sphingomyelinase; P17405; placental ASM, HMU-PC fluorogenic substrate, 60 min; Potency, µM (titrated, usually from 57.5 µM), for inactives: top-dose activity change, negative = inhibition, usual class: inhibitors; 340,000 compounds, 0.006% hits; AID 504937; also: potency is read from the fitted curve at half-maximal effect
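Human placenta-derived ASM preincubated with compound 10 min at room temperature, then reacted with 9 uM (final) fluorogenic HMU-PC substrate for 60 min at 37 C. Stop solution raises pH to 10; fluorescence read at Ex 386/Em 447 nm.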
Apoferritin bind = binds horse apoferritin like a general anesthetic; apoferritin/1-aminoanthracene competitive binding, fluorescence; 350,000 compounds, 0.074% hits; Potency, µM (doses to about 77.5 µM), inactives show top-dose activity change, negative = displacement, most hits filed as inhibitors; P02791; AID 485281; also: potency is read from the fitted curve at half-maximal effect; % is scaled to controls: 0 for no effect and ±100 for the full control effect; nearly all actives have a fitted effect of over 20% in size
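In PBS, apoferritin at 10 uM is loaded with 1-AMA from a 50% saturated solution. After 10 min of compound exposure at ambient temperature, reduced 535 nm fluorescence indicates probe displacement.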
hERG WT inh = KCNH2 (human, wildtype) channel inhibition; Q12809; U2OS, BacMam KCNH2, thallium flux FluxOr; active compounds read low; activity change, % at 1.84 µM; 340,000 compounds, 0.37% hits; AID 720551;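 active = maximum activity change below -70%; inconclusive = maximum activity change between -70% and -50%; inactive = maximum activity change above -50%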; also: % is scaled to controls: 0 for no effect and ±100 for the full control effect
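U2OS cells were transduced with wild-type KCNH2 virus (2.03 x 10^8 / mL) for 4 h at room temperature, then cultured overnight at 37 C. Thallium flux was read with FluxOr dye. Rate constants were normalized to DMSO controls.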
KCNH2 3.1 block = blocks the human KCNH2 3.1 channel isoform. activity change, % (tested at about 1.8 µM). U2OS KCNH2 3.1, thallium flux FluxOr; active compounds read low. 340,000 compounds, 0.95% hits. AID 720553;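 active = maximum activity change below -70%; inconclusive = maximum activity change from -70% to -50%; inactive = maximum activity change above -50%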;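 also: thallium influx rate constant from kinetic fluorescence after stimulation buffer; % is scaled to controls: 0 for no effect and ±100 for the full control effect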
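FluxOr-based Tl+ influx in U2OS cells transduced with KCNH2 3.1 virus; rate constants normalized to DMSO controls.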
* marks the source's active call; other numbers are inactive results; [ ] = another dose, or the depositor's remark. Unless noted, calls follow the shape of the dose curve; as a rule, active = well fitted inhibition curve with a large enough effect; inconclusive = small, poorly fitted or top-dose-only effect; inactive = no such curve, though single readings can be large or run the other way.

`O=C(Nc1ccc([N+](=O)[O-])cn1)c1cc(-c2cccc(Cl)c2)nc2ccccc12` gave IDH1 R132H inh 3.2%, ASM inhibitor -9.7%, Apoferritin bind -2.4%, hERG WT inh inconclusive and KCNH2 3.1 block inconclusive.
`CCOC(=O)c1oc2ccccc2c1COC(=O)CNC(=O)c1cccc(C)c1` gave IDH1 R132H inh 7.0%, ASM inhibitor -0.6%, Apoferritin bind inconclusive, hERG WT inh -0.5 and KCNH2 3.1 block -80.2*.
O=C(CN1CCCCC1)Nc1ccc(S(=O)(=O)N2CCCCCC2)cc1 was read as IDH1 R132H inh -2.3%, ASM inhibitor 2.1%, Apoferritin bind inconclusive, hERG WT inh 55.1 and KCNH2 3.1 block -83.1*.
For Cc1cc(C)cc(NC(=O)COC(=O)CCCC2=NS(=O)(=O)c3ccccc3N2)c1 the results were IDH1 R132H inh 3.9%, ASM inhibitor -0.2%, Apoferritin bind -1.8%, hERG WT inh -110.3* and KCNH2 3.1 block 1.1.
CC(C)COc1ccc(C(=O)N2CCN(CCc3ccccn3)CC2)cc1 was read as IDH1 R132H inh 14.7% and Apoferritin bind 5.0%.
For O=C(C1=C[C@@H](c2ccc(C(F)(F)F)cc2)C[C@@H](OCCCCO)O1)N1CCN(Cc2ccccc2)CC1 the results were IDH1 R132H inh 2.8%, ASM inhibitor 2.0%, Apoferritin bind inconclusive, hERG WT inh 1.1 and KCNH2 3.1 block -123.2*.
Nc1nonc1NN=C1CCCCC1 was read as IDH1 R132H inh -5.0%, ASM inhibitor -7.1%, Apoferritin bind 6.7%, hERG WT inh -10.6 and KCNH2 3.1 block -80.5*.
CC[C@H](C)[C@H](NC(=O)[C@H](CC(C)C)NC(=O)[C@H](CC(N)=O)NC(=O)[C@@H](NC(=O)[C@@H](N)Cc1ccc(O)cc1)[C@@H](C)CC)C(=O)N[C@@H](Cc1ccc(O)cc1)C(=O)N[C@@H](CCCN=C(N)N)C(=O)N[C@@H](CC(C)C)C(=O)N[C@@H](CCCN=C(N)N)C(=O)N[C@@H](Cc1ccc(O)cc1)C(N)=O was read as Apoferritin bind 1.2%.
Screening CC(/C=N/NC(=O)c1ccc(CN2c3cccc4cccc(c34)S2(=O)=O)cc1)c1ccccc1 (centres undefined) returned IDH1 R132H inh 13.6%, ASM inhibitor 30.6%, Apoferritin bind -1.1%, hERG WT inh 0.7 and KCNH2 3.1 block -84.1*.
CC(C)Oc1cccc(C(=O)C2CCCN(Cc3cccn3-c3ccccn3)C2)c1 (centres undefined) was read as IDH1 R132H inh 0.7%, ASM inhibitor -3.3%, Apoferritin bind -16.2%, hERG WT inh inconclusive and KCNH2 3.1 block -80.9*.
Screening CC(=O)OC[C@@H]1O[C@H](C/C=N\OC[C@@H](O)[C@H]2O[C@H]3OC(C)(C)O[C@H]3[C@@H]2O)C=C[C@@H]1OC(C)=O returned Apoferritin bind 10.1%[15.3 µM].
Cc1ccc(NC(=O)/C=C\C(=O)N(c2ccc(C(C)C)cc2)C(C(=O)NCc2ccco2)c2ccc(Cl)cc2)cc1 (centres undefined) was read as IDH1 R132H inh 6.6% and Apoferritin bind -18.8%.
For CC(CNC(=O)c1csc2c1CCCCC2)c1ccccc1 (centres undefined) the results were IDH1 R132H inh 5.0% and Apoferritin bind -3.0%.
`CCn1c(N2CCN(S(=O)(=O)CC)CC2)nc2ccccc21` gave IDH1 R132H inh 5.1%, ASM inhibitor 0.1%, Apoferritin bind -8.1%, hERG WT inh -1.8 and KCNH2 3.1 block 1.5.
For COc1ccc(C)cc1NC(=O)C(Sc1nnc(Nc2cc(C)ccc2OC)s1)c1ccccc1 (centres undefined) the results were IDH1 R132H inh -0.4%, ASM inhibitor -12.0%, Apoferritin bind -1.7%, hERG WT inh -121.4* and KCNH2 3.1 block -11.3.
`CC(=O)N(C)c1ccc(OCC(O)Cn2c(C)nc3ccccc32)cc1` (centres undefined) gave IDH1 R132H inh 0.1%, ASM inhibitor -1.9%, Apoferritin bind -1.4%, hERG WT inh 2.9 and KCNH2 3.1 block -2.9.
For O=C(Nc1ccc([N+](=O)[O-])cc1)C(c1ccccc1)c1ccccc1 the results were IDH1 R132H inh -0.3%, hERG WT inh 6.6 and KCNH2 3.1 block -78.8*.
Screening CCOC(=O)N/N=C\c1ccc(OC(=O)c2ccco2)cc1 returned IDH1 R132H inh -0.8%, ASM inhibitor 2.0%, Apoferritin bind -8.6%, hERG WT inh -153.6* and KCNH2 3.1 block -2.5.

Screens (PubChem)
